From PubChem BioAssay
Only some compounds are listed: those with a hit (about 21% of all), similar ones and a draw of the others.
Pf growth 96h = inhibits malaria parasite growth, 96 h; P. falciparum luciferase reporter growth, 96 h; 320,000 tested, 6.9% active; Potency, µM (titrated, usually from 28.7 µM), inactives show at the highest dose activity change, negative = inhibition, actives largely listed as inhibitors; active = well fitted inhibition curve with a large enough effect; inconclusive = small, poorly fitted or top-dose-only effect, or another doubt; inactive = no such curve, though single readings can be large or run the other way; note: potency is the fitted concentration of half-maximal effect; % is set by controls: 0 for no effect and ±100 for the full control effect
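P. falciparum expressing integrated firefly luciferase grown in erythrocytes (2% hematocrit, 0.05% parasitemia final) with compounds for 96 hours at 37 C, 5% CO2. Growth inhibition read as loss of luminescence after adding luciferase detection reagent.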
Pf growth 48h = P. falciparum growth inhibition at 48 hours (one generation). P. falciparum luciferase growth in erythrocytes, 48 h. Potency, µM (top dose mostly 28.7 µM), for the others: at the top dose activity change, negative = inhibition, hits mostly inhibitors. 310,000 tested, 5.9% active. AID 504832; active = well fitted inhibition curve with a large enough effect; inconclusive = small, poorly fitted or top-dose-only effect, or another doubt; inactive = no such curve, though single readings can be large or run the other way; note: potency is the fitted concentration of half-maximal effect; % is set by controls: 0 for no effect and ±100 for the full control effect
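A one-generation exposure of luciferase-tagged malaria parasites in RPMI 1640/Albumax erythrocyte culture, 37 C and 5% CO2. Inhibition is inferred from decreased luminescence after adding detection reagent.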
CHX counter-1 = counter-screen for Shiga toxin inhibitors: cycloheximide protein synthesis inhibition; cell reporter, cycloheximide protein synthesis inhibition counterscreen; 300,000 tested, 12% active; max response, %; AID 2314; in the data active = max response mostly above about 13%, no sharp cut-off; inactive = mostly below about 14%; note: read at 38.3 µM for the half of the compounds with a filed dose; 0% is about no effect
NS1 function inh = influenza NS1 inhibition; AID 2326; 270,000 tested, 0.4% active; Potency, µM (series often up to 46.1 µM), without a hit: at the highest dose activity, positive = more growth; note: potency is the fitted concentration of half-maximal effect; actives are rising curves; nearly all actives have a fitted effect of over 50% in size
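Recovery from NS1-induced slow growth read by OD600 in budding yeast switched to galactose assay medium (pH 6.0, -URA) at 1:100 dilution. Compound 23 nl per well; the matching strain lacking NS1 serves as control.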
Shiga inhibitor = inhibitors of Shiga toxin in Vero cells. Vero cells, Shiga toxin protein synthesis inhibition reporter. inhibition, % at 38.7 µM. 290,000 tested, 9.2% active; in the data active = inhibition mostly above about 28%, no sharp cut-off; inactive = mostly below about 43%; note: 0% is about no effect
CHX counter-2 = counter-screen for Shiga toxin inhibitors: cycloheximide protein synthesis block | shares compounds with Shiga inhibitor | Cycloheximide counterscreen, protein synthesis reporter, Shiga toxin assay | Potency, µM (top dose mostly 38.3 µM), without a hit: top-dose activity (activation), most hits filed as activators | 510 tested, 3% active; note: potency is the fitted concentration of half-maximal effect; 0% is about no effect
Active calls of the source: *; ? = inconclusive; / = not tested or not shown; [ ] = remark or other dose. Unless noted, calls come from the whole dose curve.

SMILES | Pf growth 96h | Pf growth 48h | CHX counter-1 | NS1 function inh | Shiga inhibitor | CHX counter-2
COc1cccc(CN2CC(C(=O)NCCOc3cccnc3)CCC2=O)c1 (configuration not stated) | ? | 22.1% | -2.6 | 2.8% | 3.3 | /
N#Cc1cc2c(nc1SCC(=O)Nc1cc(Cl)ccc1Cl)C1CCN2CC1 | ? | ? | -2.3 | 0.0% | 48.3* | ?
O=C(O)C1CCCCC1C(=O)Nc1ccc(-c2ccccc2)cc1 (configuration not stated) | -15.8% | 10.4% | 12.0 | -1.3% | 52.8* | -1.2%
COCCn1c(SCC(=O)NCc2ccco2)nnc1C(C)C | -3.5% | -2.8% | -1.2 | 3.1% | -4.9 | /
CC(=O)Nc1ccc(C(=O)Nc2ccncc2)cc1 | 0.0% | 3.2% | 0.3 | -14.0% | -7.0 | /
Cc1c(C(=O)Nc2nc3ccccc3[nH]2)oc2ccc(Br)cc12 | -101.9% | -15.7% | 11.9 | -0.1% | 14.4* | 10µM*
CC1=C(C)C(OCCBr)N(c2cc(O)c(Cl)cc2F)C1=O (configuration not stated) | 78.0% | 11.5% | 4.9 | 11.6% | 43.1* | -2.7%
O=C(NC1C(=O)NNC1c1ccc(Cl)cc1)c1ccc(F)cc1 (configuration not stated) | -22.4% | 9.0% | 2.5 | -0.9% | -2.3 | /
COc1cc(C2C(S(=O)(=O)c3ccccc3)CON2C)ccc1OCc1ccc(F)cc1 (configuration not stated) | -4.1% | -12.1% | 11.8 | -5.8% | 42.7* | 4.8%
O=C(Nc1ccccc1Cl)c1ccc(S(=O)(=O)N2CCOCC2)cc1 | ? | ? | -0.8 | -45.4% | -4.0 | /
CC(=O)Nc1cc(C(F)(F)F)ccc1Oc1cccc(Br)c1 | ? | ? | 1.2 | -47.0% | 15.0 | /
CCCNC(=O)c1ccc2snnc2c1 | ? | 37.9% | 4.6 | 1.8% | 29.4* | -1.6%
CCSc1nnc(-c2ccc(S(=O)(=O)N3CCCC3)cc2)n1C | -51.6% | ? | 8.5 | -0.4% | 67.0* | -1.3%
CCOc1ccc(OCC)c(NC(=O)c2[nH]c(C)c(C(C)=O)c2C)c1 | 6.2% | -3.9% | 2.2 | -5.1% | 69.2 | /
COC(=O)c1ccc(-c2noc(CN(C)Cc3ccncc3C)n2)cc1 | 23.3% | 1.3% | 2.5 | -1.4% | 40.2* | 0.4%
CC(C)CCNC(=O)NC(=O)COC(=O)/C=C/c1cc(Br)ccc1F | 0.0% | 38.1% | 1.1 | / | -9.2 | /
Cc1ccnc(SCc2cc(=O)c(OC(=O)c3ccc(Cl)c([N+](=O)[O-])c3)co2)n1 | -14.2% | -3.1% | 5.6 | -8.6% | -1.0 | /
CC(=O)c1ccc(N2CCN(S(=O)(=O)c3ccc4c(c3)CC(C)N4C(C)=O)CC2)cc1 (configuration not stated) | ? | ? | 10.7 | 7.2% | 33.9* | 9.0%
CCn1cnc2sc(C)c(C)c2c1=O | -16.7% | / | -3.0 | 8.7% | -9.9 | /
Cc1ccc(C(C(=O)NCc2ccco2)N(C(=O)Cn2nnc3ccccc32)c2ccccc2)o1 (configuration not stated) | 14.7% | ? | 3.5 | -31.4% | 64.3* | 4.9%
O=C(/C=C\c1ccco1)Nc1nc(-c2ccc3ccccc3c2)cs1 | -2.2% | -17.6% | 20.8 | 14.0% | 58.1* | 2.7%
CCN(CC)CCn1c(C)nc2ccccc21 | 19.6% | 10.4% | -2.3 | 1.7% | 20.2 | /
CC1(C)Cc2c(cnn2-c2ccccc2)C(NC(=O)CCN2CCCCO2)C1 (configuration not stated) | ? | -13.9% | 4.2 | 5.4% | 25.8* | 1.0%
CC(C)CN(CCNC(=O)CN1C(=O)COc2ccc(S(=O)(=O)N3CCOCC3)cc21)CC(C)C | 62.1% | 10.8% | -1.5 | -5.4% | -4.3 | /
Cc1ccc(OCC(=O)NNC(=O)CCC(=O)Nc2ccc(C)cc2C)cc1 | 12.7% | 30.0% | -1.7 | -13.0% | 35.4* | -0.8%
SMILES | Pf growth 96h | Pf growth 48h | CHX counter-1 | NS1 function inh | Shiga inhibitor | CHX counter-2
CC(c1ccco1)N(C(=O)c1cc(Cl)cc(Cl)c1)c1ccccn1 (configuration not stated) | ? | -25.3% | 1.1 | -20.1% | 24.4* | -0.7%
CC1CCN(C(=O)Nc2cccc(NC(=O)N3CCC(C)CC3)c2)CC1 | -23.2%[5.75 µM] | -31.1% | 8.1 | -10.9% | 7.6 | /
COc1ccc(NC(=O)CN2CCN(c3nc(-c4ccc(F)cc4)cs3)CC2)c(OC)c1 | 54.7% | 35.4% | -3.0 | 16.9% | 35.7* | -2.5%
Cc1ccc(OCC(=O)Nc2nnn(C)n2)c(C)c1 | / | 35.6% | 4.5 | -5.4% | 83.0* | ?
O=[N+]([O-])c1ccccc1SN(Cc1ccccc1)c1ccccn1 | 9.3% | 7.5% | -2.3 | -12.8% | 12.6 | /
O=C(c1cc2c(s1)-c1ccccc1OC2)N1CCN(c2ccccc2)CC1 | 46.8% | / | 5.0 | -24.2% | 61.7* | -2.1%
O=C(NCCN1C(=O)S/C(=C\c2ccc(Cl)cc2)C1=O)c1ccc(F)c(S(=O)(=O)N2CCOCC2)c1 | ? | 60.1% | -1.0 | 8.7% | 33.5* | ?
CCc1ccc(N2CC(C(=O)Nc3cc(C)ccc3F)CC2=O)cc1 (configuration not stated) | -2.6% | 1.0% | -1.0 | ? | 7.0 | /
C=CCc1c(C)nc(-c2ccccc2)nc1Nc1ccc(O)cc1 | ? | 11.9% | -0.3 | -7.5% | -13.7 | /
CN(C(=O)CSc1nnc(-c2cccs2)n1C1CC1)C1CCS(=O)(=O)C1 (configuration not stated) | 49.5% | 30.6% | / | / | / | /
COCCNC(=O)c1c[nH]c2ccc(S(=O)(=O)Nc3ccccc3F)cc2c1=O | -18.1% | 2.5% | -3.9 | 6.4% | 1.6 | /
C=CCN(c1ccc(C(=O)NC(C)C)cc1)S(C)(=O)=O | / | 16.9% | 0.6 | -0.6% | -26.1 | /
COc1nc(-c2ccccc2)ccc1-c1noc(-c2ccccc2)n1 | / | 91.3% | 11.1 | -21.9% | 42.2 | /
CC(OC(=O)CNC(=O)c1ccc(Cl)cc1)C(=O)NC1CCCCC1C (configuration not stated) | 24.8% | -24.1% | / | / | / | /
CCOc1ccc2nc(NC(=O)CSc3nc4cccnc4n3C)sc2c1 | 1.1% | 5.0% | -4.0 | -37.9% | -19.8 | /
O=C(c1ccco1)N1CCN(C(=O)c2cc(-c3ccccn3)nc3ccc(Cl)cc23)CC1 | 10.7% | ? | 4.9 | -2.7% | 31.6* | -0.9%
O=C(NCC(=O)N1CCCC(C(F)(F)F)C1)c1ccc(Oc2ccccc2)cc1 (configuration not stated) | ? | -3.6% | 19.9 | ? | 21.0* | -0.6%
O=C(NCc1ccncc1)C(=O)NCC1OCCN1S(=O)(=O)c1ccc(F)cc1 (configuration not stated) | -6.2% | 15.5% | -2.0 | 1.2% | 31.0* | -1.8%
COc1ccc(N(CC(=O)NCc2ccco2)C(=O)CCC(=O)Nc2nccs2)cc1 | 0.4% | 0.8% | -0.7 | 23.7% | -15.2 | /
O=C(Cn1cnc2cc([N+](=O)[O-])ccc2c1=O)NCc1ccc(Cl)cc1 | 12.7% | 1.4% | 5.9 | 5.4% | 47.1* | -0.8%
